A number with no mark means an inactive call.
Test system: Vero E6 infected with SARS-CoV-2
Test: inhibition of SARS-CoV-2 cytopathic effect; higher = more antiviral protection, active = above 15
Settings: 48 h

SMILES	inhibition of SARS-CoV-2 cytopathic effect (1 nM)	inhibition of SARS-CoV-2 cytopathic effect (8.33 nM)	inhibition of SARS-CoV-2 cytopathic effect (100 nM)	inhibition of SARS-CoV-2 cytopathic effect (833.33 nM)	inhibition of SARS-CoV-2 cytopathic effect (10000 nM)
CC(C)C(=O)OC[C@H]1O[C@@H](n2ccc(N)nc2=O)[C@](C)(F)[C@@H]1OC(=O)C(C)C [mericitabine]	-0.35%	-2.22%	2.05%	-0.85%	1.88%
C/C=C1\[C@H]2C=C(C)C[C@]1(N)c1ccc(=O)[nH]c1C2 [(-)-Huperzine A]	0.37%	2.1%	0.96%	-0.65%	-0.5%
CO[C@@H]1[C@@H](OC(N)=O)[C@@H](O)[C@H](Oc2ccc3c(O)c(NC(=O)c4ccc(O)c(CC=C(C)C)c4)c(=O)oc3c2C)OC1(C)C [novobiocin]	-2.55%	-2.69%	2.34%	0.52%	0.14%
CCn1cnc2c(Nc3cccc(Cl)c3)nc(N[C@@H]3CCCC[C@@H]3N)nc21	-1.22%	0.37%	2.67%	3.13%	-29.1%
CCCCCN(C)CCC(O)(P(=O)(O)O)P(=O)(O)O [ibandronate]	0.68%	1.34%	0.79%	-3.03%	-2.11%
CCC1(C)CC(=O)NC1=O (stereo not given) [ethosuximide]	-0.56%	1.45%	1.18%	1.39%	-4.8%
O[C@H]1[C@H](O)[C@@H](O)[C@H](O)[C@@H](O)[C@H]1O [inositol]	-0.68%	0.73%	-1.55%	1.69%	2.84%
CC[C@@H](C(=O)[C@@H](C)[C@@H](O)[C@H](C)[C@@H]1O[C@@H]([C@@H](CC)C(=O)O)CC[C@@H]1C)[C@H]1O[C@]2(C=C[C@@H](O)[C@]3(CC[C@@](C)([C@H]4CC[C@](O)(CC)[C@H](C)O4)O3)O2)[C@H](C)C[C@@H]1C [Salinomycin (Procoxacin)]	-2.73%	0.16%	4.82%	50.9% (active)	57% (active)
COc1ccc(CN(CCN(C)C)c2ccccn2)cc1 [mepyramine]	-3.35%	-2.48%	-1.11%	2.27%	1.04%
O=C(O)COc1cccc(-c2ocnc2-c2nc(-c3ccccc3)c(-c3ccccc3)o2)c1	-0.58%	0.52%	0.7%	0%	3.01%
CN1C[C@@H]2CN(c3ccc(-c4ccccc4)nn3)C[C@@H]2C1	1.02%	-1.9%	0.67%	0.54%	-3.37%
O=C1C(Cl)=C(NCCN2CCOCC2)C(=O)c2ncccc21	-0.37%	1.19%	1.71%	6%	-17.2%
Cc1cccc(Nc2nc(-c3ccncc3)cs2)c1	0.53%	-0.51%	-0.62%	8.36%	48.4% (active)
Nc1nc(N)nc(-c2cc(Cl)ccc2Cl)n1 [irsogladine]	2.68%	1.38%	0.04%	1.79%	-0.24%
CO/N=C(\C(=O)N[C@@H]1C(=O)N2C(C(=O)O)=CCS[C@H]12)c1csc(N)n1 [ceftizoxim]	-1.24%	-13.2%	-0.8%	0.85%	0.82%
CCCc1nc(C(C)(C)O)c(C(=O)OCc2oc(=O)oc2C)n1Cc1ccc(-c2ccccc2-c2nnn[nH]2)cc1 [olmesartan-medoxomil]	-1.27%	0.1%	-1.32%	1.87%	0.55%
Nc1cccc(CNC(=O)c2ccc(Oc3ccc(OCc4cccc(F)c4)cc3)nc2)c1	-2.39%	-0.37%	0.75%	0.65%	-2.15%
CC(C)(O)c1coc(S(=O)(=O)NC(=O)Nc2c3c(cc4c2CCC4)CCC3)c1	-0.7%	-2.3%	-3.97%	0.34%	-0.6%
Cc1c(N2C(=O)[C@@H]3[C@H](O)CCN3C2=O)ccc(C#N)c1Cl	2.38%	3.57%	0.87%	2.02%	1.06%

Reference: the supplement of paper PMC13380429
